Assay outcomes from PubChem.
esBAF inh: SWI/SNF esBAF complex inhibition; mouse ES cells, Bmi1-luciferase knock-in reporter, 24 h; 100% = twice the neutral-well signal; reporter increase, % at 12.5 µM; 350,000 compounds, 2% hits; in the data active = activation above about 40%; inconclusive = no clear call, values can overlap the other calls;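 also: a rise in the Bmi1 reporter signal indicates esBAF inhibition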
DAX1 inh: DAX1 (NR0B1) inhibition, primary screen; HEK293T StAR-luciferase reporter, SF-1/DAX-1 repression relief; inhibition, % at 6.8 µM; 370,000 compounds, 1.1% hits; AID 652010;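 active = inhibition above the mean over all tested compounds plus 3 SD, cut at about 3.6% in these data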;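 also: higher inhibition means more luminescence from relief of DAX-1 repression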
ssDAF-12 act: activates DAF-12 receptor from parasite S. stercoralis | HEK293 ssDAF-12/GRIP1 lit1-tk-luc reporter, luminescence; % of 3 µM dafachronic acid response | activation, % at 6.8 µM | 370,000 compounds, 1% hits;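 active = activation above the mean over all tested compounds plus 3 SD, cut at about 0.9% in these data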
hcDAF-12 act: H. contortus DAF-12 activation, primary screen; 370,000 compounds, 1.4% hits; HEK293 hcDAF-12 lit1-tk-luc reporter, luminescence; 0% DMSO, 100% Δ7-dafachronic acid; activation, % at 6.8 µM;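 active = activation above the mean of all tested compounds plus 3 SD, cut at about 5.5% in these data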
Wnt bcat act: activates Wnt/beta-catenin signaling in a reporter cell assay | activator, plate reader | activation, % at 9.35 µM | 300,000 compounds, 1.2% hits; in the data active = activation above about 30%, passing the limit was not always enough; inconclusive = no clear call, values can overlap the other calls
hgDAF12 agonist: activates the H. glycines DAF-12 receptor ligand-binding domain; HEK293 GAL4-hgDAF12 UAS-luciferase reporter, agonist luminescence; normalized to butyrate control; activation, % at 6.8 µM; 370,000 compounds, 1.8% hits; AID 687014;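 active = activation above a cutoff set at the mean of all screened compounds plus 3 SD, cut at about 10% in these data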
Hits are given with their value; i = inactive; ? = inconclusive; nt = not tested or not shown. Most compounds without a hit are left out; they make up all but 4.2% or so of the library.

SMILES	esBAF inh	DAX1 inh	ssDAF-12 act	hcDAF-12 act	Wnt bcat act	hgDAF12 agonist
Brc1ccccc1OCCOc1cccc2cccnc12	nt	i	i	i	i	i
CCOC(=O)/C=C/c1ccc2oc3ccccc3c(=O)c2c1	49	i	2.0	i	i	i
C(=N\Nc1nc(N2CCCCC2)nc(N2CCCCC2)n1)/c1c[nH]c2ccccc12	nt	i	1.1	i	i	i
CS(=O)(=O)NCCSc1nnnn1-c1ccccc1	nt	i	i	i	nt	i
COCC#Cc1cnc2c(c1)C(=O)N([C@H](C)CO)C[C@@H](C)[C@H](CN(C)C(=O)c1cnccn1)O2	i	nt	nt	nt	nt	nt
CC(=O)Oc1cc(O)c2c(=O)c(OC(C)=O)c(-c3ccc(OC(C)=O)c(OC(C)=O)c3)oc2c1	43	nt	nt	nt	nt	nt
Cn1c(=O)[nH]c(=O)c2c1nc(Br)n2C/C=N/NC(=O)c1ccccc1	nt	i	i	i	i	i
CC(C)NC(=O)Nc1ccc2c(c1)CC(=O)N([C@@H](C)CO)C[C@@H](C)[C@@H](CN(C)S(C)(=O)=O)O2	i	nt	nt	nt	nt	nt
C[C@H](CO)N1C[C@H](C)[C@@H](CN(C)C(=O)C2CCCCC2)OCCCC[C@H](C)Oc2ccc(NC(=O)NC3CCCCC3)cc2C1=O	i	nt	nt	nt	nt	nt
CCn1ccc(C(=O)NC2=NCCS2)n1	nt	i	i	i	i	i
Cc1cccc(N2CCN(c3cccc(C)c3)C2c2cccnc2)c1	i	i	i	i	37	i
O=C1c2ccccc2-c2ccc(P(=O)(O)O)cc21	nt	nt	i	i	nt	i
CCn1cnc2c(Nc3cccc(Cl)c3)nc(C#N)nc21	68.9	i	i	i	45.7	i
COc1ccccc1-c1nnc(SCC(=O)Nc2cccnc2Cl)n1C	i	i	0.9	i	i	i
CCC(=O)N1C[C@@H](O)COC[C@H]2O[C@@H](CC(=O)NC)CC[C@@H]21	i	nt	nt	nt	nt	nt
Cc1ccc(S(=O)(=O)N(C)C[C@@H]2OCCCC[C@H](C)Oc3ccc(NS(=O)(=O)c4cn(C)cn4)cc3C(=O)N([C@@H](C)CO)C[C@@H]2C)cc1	i	nt	nt	nt	nt	nt
CNC[C@@H]1Oc2ccc(NS(=O)(=O)c3cn(C)cn3)cc2C(=O)N([C@@H](C)CO)C[C@@H]1C	i	nt	nt	nt	nt	nt
CCc1ccc(S(=O)(=O)NCCc2cn3cccc(C)c3n2)s1	nt	i	2.2	i	i	i
CCOc1ccc(CCN2C(=S)N([C@@H](Cc3ccccc3)CN3CCC[C@@H]3CN3C(=S)NC[C@@H]3CC(C)C)C[C@@H]2Cc2ccccc2)cc1	nt	i	i	i	i	i
Cc1noc(C)c1S(=O)(=O)N(C)C[C@H]1OCCCC[C@@H](C)Oc2ccc(NC(=O)C3CCCCC3)cc2C(=O)N([C@@H](C)CO)C[C@@H]1C	i	nt	nt	nt	nt	nt
CCc1ccc(NC(=O)c2ccc3nc(N)sc3c2)cc1	50	i	i	i	nt	i
O=C(Nc1cccc(-c2nnc(-c3ccccc3)o2)c1)C1CC1	i	i	i	i	i	i
CCc1ccc(NC(=O)C(=O)NCC2CCCO2)cc1 (stereo unspecified)	nt	4.3	i	i	i	i
O=C(Nc1ccc2c(c1)OCO2)Nc1ccc(F)cc1F	i	i	i	i	i	11
Cn1ccnc1SCC(=O)Nc1ccc(Oc2ccccc2)cc1	50	i	i	i	i	i
SMILES	esBAF inh	DAX1 inh	ssDAF-12 act	hcDAF-12 act	Wnt bcat act	hgDAF12 agonist
Cc1nc(-c2ccccc2)nc(-c2ccccc2)n1	i	i	i	i	i	i
C[C@@H]1CN([C@@H](C)CO)C(=O)c2cc(NC(=O)Cc3ccccc3)ccc2O[C@@H](C)CCCCO[C@@H]1CN(C)CC1CCCCC1	i	nt	nt	nt	nt	nt
COc1ccc(CCN(Cc2ccccn2)C(=S)Nc2cccc(C)c2)cc1OC	i	i	i	i	45	i
O=C(COc1cccc(Cl)c1)N/N=C\c1cc2ccccc2nc1Cl	nt	i	i	i	nt	i
COc1ccc(/C=N/NC(=O)c2ccc3c(c2)OCO3)cc1	i	i	i	i	i	i
C[C@H](CO)N1C[C@H](C)[C@@H](CN(C)Cc2ccc3c(c2)OCO3)Oc2ccc(NS(=O)(=O)c3cccs3)cc2CC1=O	i	nt	nt	nt	nt	nt
COc1cc(NC(=O)C/C(C)=N/NC(=O)c2cccc(O)c2)c(OC)cc1Cl	nt	i	i	6.1	i	12.1
CCOC(=O)c1[nH]c2ccccc2c1NC(=O)Nc1ccc(OC)cc1	i	i	0.9	i	nt	i
CC1=NN(C(=O)c2ccco2)C(O)(c2ccccc2)C1 (stereo unspecified)	nt	i	1.0	i	i	11
O=C(CNC(=O)c1ccc(Br)cc1)NC1CC1	i	i	i	i	i	i
CC=Cc1ccc2n(c1=O)C[C@@H]1[C@@H](CO)[C@H](C(=O)NCC3CC3)N(Cc3cccnc3)[C@H]21 (mixture of isomers)	i	nt	nt	nt	nt	nt
O=C1NC2(CCCCC2)C(=O)N1c1ccc(Cl)cc1	i	i	i	i	i	i
CCCc1cn(CC[C@H]2CC[C@H](NC(=O)C3CCC3)[C@H](CO)O2)nn1	i	nt	nt	nt	nt	nt
O=C(CSc1nnnn1C1CCCC1)c1ccc2c(c1)OCCO2	81.2	i	i	i	?	i
O=C(CSc1nnc(Nc2ccccc2F)s1)NCC1CCCO1 (stereo unspecified)	i	i	i	i	i	i
c1ccc(Sc2cnc3ccccc3n2)cc1	nt	i	i	i	nt	i
C[C@@H]1CCCCO[C@@H](CN(C)S(=O)(=O)c2cn(C)cn2)[C@H](C)CN([C@@H](C)CO)C(=O)c2cc(N(C)C)ccc2O1	i	nt	nt	nt	nt	nt
CCN(CC)CCOC(=O)c1ccc(NC(=O)CCCN2C(=O)/C(=C\c3cccs3)SC2=S)cc1	i	6.8	i	i	i	i
O=C1NC(c2ccccc2)=N/C1=C/c1ccco1	nt	i	1.0	i	?	i
Cc1ccc(S(=O)(=O)N2C[C@H]3C(=O)C[C@@H]4C(=O)N(c5ccccc5)C(=O)[C@@H]4[C@@H]3C[C@H]2c2cccs2)cc1	i	i	i	i	i	i
C[C@@H]1CN([C@H](C)CO)C(=O)Cc2cc(NC(=O)Nc3ccccc3)ccc2O[C@H]1CN(C)C(=O)Nc1ccc(F)cc1	i	nt	nt	nt	nt	nt
O=c1[nH]c(CSc2ccccn2)nc2c1oc1ccccc12	nt	4.4	i	i	i	12
CSc1nnc(NC(=O)c2cc3ccccc3oc2=O)s1	54	i	i	i	i	i
COc1ccc(NC(=O)N2CCCc3ccccc32)cc1	41.0	i	i	i	54.2	i
C[C@@H]1CN([C@H](C)CO)S(=O)(=O)c2ccc(C3=CCCC3)cc2O[C@@H]1CN(C)S(=O)(=O)c1cn(C)cn1	i	nt	nt	nt	nt	nt
SMILES	esBAF inh	DAX1 inh	ssDAF-12 act	hcDAF-12 act	Wnt bcat act	hgDAF12 agonist
CCOC(=O)c1c(-c2ccccc2)csc1NC(=O)c1ccc(S(=O)(=O)N2CCOCC2)cc1	i	i	i	i	i	11
CN(C)CCNC(=O)c1cccc2ccc(-c3ccc(-c4ccccc4)cc3)nc12	nt	i	1.2	i	i	i
O=C(NC(Cc1c[nH]c2ccccc12)C(=O)O)c1cccc(S(=O)(=O)N2CCCCC2)c1 (stereo unspecified)	i	i	i	5.7	i	i
CC(=O)NC/C(C)=N\Nc1ccc([N+](=O)[O-])cc1	nt	i	i	i	i	i
Cc1cccc(C(=O)OCC(=O)c2c(C)[nH]c3ccccc23)c1O	73	i	i	i	37	i
CC(=O)c1ccc(Nc2nc(-c3cccnc3)cs2)cc1	52	i	i	i	i	i
CC(C)N1CCN(Cc2cc3ccccc3[nH]2)CC1CCO (stereo unspecified)	i	i	1.1	i	i	i
CSC(=S)NN=C(C)c1cccc(C)n1	nt	i	i	6.0	i	i
